Data on 37 compounds can be found in PubChem BioAssay (NCI).

Assay [1] is described as follows: NCI Yeast Anticancer Drug Screen. Data for the rad50 strain (AID 155).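 Note: 0% = growth of vehicle-only cultures of the same strain.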 The note with it: S. cerevisiae rad50 strain growth inhibition, hits give high values; at 50.0 µM unless noted. The procedure, abridged:
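Compounds were tested on a yeast strain with an engineered DNA damage repair alteration; the reported value is growth inhibition normalised to vehicle treatment.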

Assay [2] is described as follows: NCI Yeast Anticancer Drug Screen. Data for the mec2-1 strain (AID 157). The note with it: S. cerevisiae mec2-1 strain, hits give high values; at 50.0 µM unless noted. The procedure, abridged: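 Using mec2-1 yeast: add compound, measure growth, express inhibition versus vehicle-treated cultures.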
Assay [3] in a line: NCI Yeast Anticancer Drug Screen. Data for the sgs1 mgt1 strain (AID 161).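 Note: 0% = growth of cultures given vehicle only.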 The note with it: S. cerevisiae sgs1 mgt1 strain, hits give high values; at 50.0 µM unless noted. The procedure, abridged: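 Percent growth inhibition was derived by comparing compound-exposed mutant yeast with vehicle-exposed cultures. The strain carries alterations in DNA damage repair.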
A short description of assay [4]: NCI Yeast Anticancer Drug Screen. Data for the cln2 rad14 strain (AID 165).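 Note: 0% = growth equal to vehicle treated cultures.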 The note with it: S. cerevisiae cln2 rad14 strain, hits give high values; at 50.0 µM unless noted. The procedure, abridged:
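Yeast strain cln2 rad14, bearing defects in cell cycle control and DNA repair, serves as the test system; values reflect growth inhibition compared with vehicle.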

A short description of assay [5]: NCI Yeast Anticancer Drug Screen. Data for the bub3 strain (AID 167). The note with it: S. cerevisiae bub3 mutant strain, hits give high values; at 50.0 µM unless noted. The procedure, abridged:
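Growth of a checkpoint-deficient yeast mutant is measured after compound exposure. Values represent inhibition relative to vehicle.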

The nature of assay [6]: NCI Yeast Anticancer Drug Screen. Data for the mlh1 rad18 strain (AID 175). The conditions noted are these: S. cerevisiae mlh1 rad18 strain growth inhibition, hits give high values; at 50.0 µM unless noted. The procedure, abridged: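 Steps: expose repair-defective yeast to compound; measure growth; express inhibition against vehicle-treated controls.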

Several values for one entry are separate records, joined by “and”; a condition that tells them apart may be missing. Equal entries are not always repeated. The panel holds about 79,000 compounds, 15% with a hit somewhere; the sample as a whole holds those more often. Values without a mark were called inactive. Activity calls are given as the source filed them. Cut-off read from the data, not from the text of the source: active = growth inhibition above about 70%; inactive = the rest.

For `CN(C=O)c1c(F)cc(N=Nc2ccccc2)cc1F`, the growth inhibition was 2.8% in assay [1]; 1.15% in assay [2]; 6.65% in assay [3]; -16.1% in assay [4]; 2.25% in assay [5]; 9.7% in assay [6].
With `CC1CCC(c2cc(-c3ccccc3)n(-c3ccccc3)n2)CC1` (configuration not stated), the growth inhibition in assay [1] is -6.25%; in assay [2] it was 6.05%; in assay [3], -2.35%; in assay [4], -26.4%; in assay [5], -17.4%; in assay [6], -6.15%.
As for `CC(O)C(=O)OCCOc1ccc(Cl)cc1Cl` (configuration not stated), the growth inhibition in assay [1] was 7.75%; in assay [2], 10.3%; in assay [3], 27.3%; in assay [4] it was -38.1%; in assay [5] it was 31.3%; in assay [6], 28.2%.
`O=C(O)Cc1ccc(O)cc1`: the growth inhibition is 6.25% in assay [1]; -25.6% in assay [2]; 8.6% in assay [3]; 8.45% in assay [4]; -11.7% in assay [5]; 1.75% in assay [6].
With `Cc1ccc2c(c1)P(=O)(O)c1cc(C)ccc1S2`, the growth inhibition in assay [1] is -12.4%; in assay [2], -16.6%; in assay [3], 14.4%; in assay [4] it was 22.4%; in assay [5] it was -4.05%; in assay [6], 19.7%.
For the compound `O=C(c1ccc(Cl)cc1)N1CCC(CCCc2ccccc2)CC1`, the growth inhibition in assay [1] is -2.2%; in assay [2] it was 3.45%; in assay [3] it was -4.3%; in assay [4], 5.05%; in assay [5], 12.8%; in assay [6], -3.2%.
For the compound `C[C@]12CCC(=O)C=C1CC[C@H]1[C@@H]3CC[C@](O)(C(=O)CO)[C@@]3(C)CC(=O)[C@@]12SC(N)=O`, the growth inhibition is -4.6% in assay [1]; 6.55% in assay [2]; 3.9% in assay [3]; 20.8% in assay [4]; 6.1% in assay [5]; -15.7% in assay [6].
With `C=C(C)C(=NC(C)(C)C)Nc1ccc(C(=O)OCC)cc1`, the growth inhibition is -8.3% in assay [1]; -5.6% in assay [2]; -11.8% in assay [3]; -21.2% in assay [4]; -24.1% in assay [5]; -45.6% in assay [6].
For `CC(=O)NCC(C)NC(C)=O` (configuration not stated), the growth inhibition was -16.6% and -6.55% in assay [1]; -37.4% and -15.4% in assay [2]; -34.2% and -27.1% in assay [3]; -6.75% and 7.7% in assay [4]; -14.8% and -2.45% in assay [5]; -15.2% and 8.1% in assay [6].
Turning to `O=C(O)c1ccc(/C=N/N=C2c3ccccc3-c3ccccc32)cc1`, the growth inhibition in assay [1] was 66.6%; in assay [2], 35.5%; in assay [3], 41%; in assay [4], 72.1% (active); in assay [5], -4.5%; in assay [6], 64.2%.
In the case of `CC#CC#C/C(=C/C=CC(=O)OC)SC`, the growth inhibition in assay [1] is 1.95%; in assay [2], -18.9%; in assay [3] it was 13.7%; in assay [4], 12.3%; in assay [5] it was 6.6%; in assay [6], -38.2%.
Consider `O=C(Nc1ccccc1)Nc1ccc([N+](=O)[O-])cc1[N+](=O)[O-]`, for which the growth inhibition in assay [1] was 25.5%; in assay [2] it was 5.95%; in assay [3], 26.9%; in assay [4], 19.7%; in assay [5] it was 11.9%; in assay [6] it was 20.6%.
Turning to `c1ccc(CCCNc2nnnc3ccccc23)cc1`, the growth inhibition in assay [1] is -9.3%; in assay [2] it was -36.1%; in assay [3] it was -10.8%; in assay [4], -19.2%; in assay [5], -57.2%; in assay [6], -4.4%.
On to `COc1ccccc1NC(=O)C(/C=N/C(=S)NNC(C)=O)=C(/C)O`, for which the growth inhibition in assay [1] was 0.7%; in assay [2], -16.2%; in assay [3] it was -27%; in assay [4] it was -5.9%; in assay [5], -12.6%; in assay [6], 2.45%.
As for `CC(C)N1C(=O)N(Cl)C2C1N(Cl)C(=O)N2Cl` (configuration not stated), the growth inhibition is 15% in assay [1]; -0.4% in assay [2]; -6.7% in assay [3]; 22.6% in assay [4]; -3.55% in assay [5]; 53.9% in assay [6].
For `COc1ccc(Cl)cc1N`, the growth inhibition in assay [1] was -14.3% and 17.1%; in assay [2], -15.6% and -4%; in assay [3], -12.7% and -2.8%; in assay [4] it was 8.35% and 22.1%; in assay [5], 3.25% and -3.2%; in assay [6] it was -7.55% and 16.1%.
On to `NC(=S)N/N=C1\CCCc2ccccc21`, for which the growth inhibition in assay [1] was 60.8%; in assay [2], 21.2%; in assay [3], 42.3%; in assay [4], 41.9%; in assay [5], 7.15%; in assay [6], 52.8%.
Regarding `CN1C(=O)N(C2CCCCC2)C(=O)C(C)(CN2CCCCC2)C1=O` (configuration not stated), the growth inhibition is 12.7% in assay [1]; 14.1% in assay [2]; 12.2% in assay [3]; 17.6% in assay [4]; -5.25% in assay [5]; 12.2% in assay [6].
As for `NNC(=O)Cc1cccnc1`, the growth inhibition in assay [1] is -3.6%; in assay [2], -0.75%; in assay [3], -26.1%; in assay [4], -8%; in assay [5], -33%; in assay [6] it was 9.55%.
`O=C1/C(=C/c2ccc(O)cc2)CCc2ccccc21`: the growth inhibition is -21.6% in assay [1]; -6.35% in assay [2]; -2.1% in assay [3]; 2.75% in assay [4]; 11.9% in assay [5]; -34.2% in assay [6].
For the compound `CCCCCCC(C)OB(OC(C)CCCCCC)OC(C)CCCCCC` (configuration not stated), the growth inhibition in assay [1] was -27.6%; in assay [2], -49%; in assay [3] it was -0.8%; in assay [4], 13.8%; in assay [5] it was -41.4%; in assay [6], -0.85%.
As for `Cc1cc(C2=NCC(C)(C)S2)ccc1O`, the growth inhibition in assay [1] is 15.2%; in assay [2], 7.8%; in assay [3], 8.9%; in assay [4], 10.2%; in assay [5] it was 25%; in assay [6] it was 29.5%.
`N#CC1(c2ccccc2)CCC1`: the growth inhibition in assay [1] was 4.85%; in assay [2], -24.9%; in assay [3] it was 7.5%; in assay [4], 16.6%; in assay [5], 6.4%; in assay [6], 5.1%.
Take `O=C1/C(=C\c2ccccc2)Sc2cc[nH]c21`: the growth inhibition is 13.5% in assay [1]; 1.3% in assay [2]; 4.5% in assay [3]; -1.95% in assay [4]; -1.85% in assay [5]; 17.2% in assay [6].
Consider `CCOC(=O)CC(c1ccccc1)C(C)(C(=O)OCC)C(=O)OCC` (configuration not stated), for which the growth inhibition in assay [1] is -18.3%; in assay [2], -10.8%; in assay [3], 14.8%; in assay [4], 35.9%; in assay [5], 14.2%; in assay [6] it was -9.3%.
For the compound `O=C(CCN1C(=O)c2ccccc2C1=O)Nc1c(I)cc(I)c(C(=O)O)c1I`, the growth inhibition in assay [1] was -4.6%; in assay [2] it was -11.7%; in assay [3] it was -20.6%; in assay [4], -20.2%; in assay [5], 8.65%; in assay [6], 6.8%.
For `CCc1cc(C(=O)OC/C(C)=N/O)c2ccccc2n1`, the growth inhibition in assay [1] was -18.8%; in assay [2], -0.65%; in assay [3], -10.1%; in assay [4], -18.4%; in assay [5], 30.4%; in assay [6] it was -22.6%.
Regarding `N#CCN(CC#N)C1CC=CCC1N(CC#N)CC#N` (configuration not stated), the growth inhibition in assay [1] is -26.2%; in assay [2], 1%; in assay [3] it was -30.2%; in assay [4], -20.8%; in assay [5] it was -21%; in assay [6], -38.1%.
For the compound `O=c1oc2ccccc2cc1O`, the growth inhibition in assay [1] was -12.2%; in assay [2] it was -4.5%; in assay [3], -6%; in assay [4], -28.9%; in assay [5], -18.3%; in assay [6], 27.1%.
Turning to `COc1ccc(/C=N/NS(=O)(=O)c2ccc(NC(C)=O)cc2)cc1`, the growth inhibition in assay [1] was -15.2%; in assay [2], -30.1%; in assay [3], 16.4%; in assay [4] it was 22.8%; in assay [5], -21.8%; in assay [6] it was -9.15%.
Take `CCN(CC)CCN=c1nc(/C=C\C=C\NN(C)C(=S)SC)c(C)nn1C`: the growth inhibition in assay [1] is -49.7%; in assay [2], -7.95%; in assay [3] it was -15%; in assay [4] it was -12.3%; in assay [5], -1.05%; in assay [6], -12.8%.
Regarding `N/N=C1\C(=O)N(C2CCCCCC2)C(=O)C1C(=O)NC1CCCCCC1` (configuration not stated), the growth inhibition in assay [1] was -13.3%; in assay [2] it was -32.6%; in assay [3], -7.2%; in assay [4], -68.7%; in assay [5], -18.8%; in assay [6], -26.2%.
Regarding `CN(C)C1=NS(=O)(=O)c2ccccc21`, the growth inhibition in assay [1] is -0.75%; in assay [2], 1%; in assay [3], -7.25%; in assay [4], -40.3%; in assay [5], 6.35%; in assay [6], 2.9%.
For `CC(CN(C)C)C(=O)/C=C/c1ccc(Cl)cc1` (configuration not stated), the growth inhibition in assay [1] is 20%; in assay [2], 19%; in assay [3], 1.75%; in assay [4] it was 2.8%; in assay [5], -13.7%; in assay [6] it was 18.4%.
Consider `CCCCCCCCCCCC`, for which the growth inhibition in assay [1] is -33.9%; in assay [2], 25.4%; in assay [3] it was 13.6%; in assay [4], -25.9%; in assay [5] it was 37.9%; in assay [6], -9.9%.
As for `CCc1nc(N)nc(N)c1-c1ccc(NC2CCCCC2)c([N+](=O)[O-])c1`, the growth inhibition is 10.3% in assay [1]; 14.2% in assay [2]; 16.1% in assay [3]; 17.9% in assay [4]; -6.05% in assay [5]; 27.1% in assay [6].
Consider `Cc1nc2[nH]ncc2c(=O)n1-c1ccccc1Cl`, for which the growth inhibition in assay [1] was 6%; in assay [2], -4.1%; in assay [3], 5.95%; in assay [4] it was 5.35%; in assay [5], 3.75%; in assay [6], 9%.
